Shown are actives, neighbours in structure and some others; about 4.4% of the full set was active somewhere.
TRHR agonist: TRH receptor (human) agonism; TRHR cells, calcium flux fluo-8, FDSS agonist mode; 0.18% of 360,000 active; activation, % at 2 µM; P34981; also: 0% is about no effect
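In this calcium-flux screen, cells bearing human TRHR are dye-loaded with fluo-8, baselined for 10 cycles, then exposed to library compounds; positive kinetic calcium responses during the agonist phase mark hits, with TRH as control.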
USP1-UAF1 inh: USP1/UAF1 (human) deubiquitinase inhibition; O94782; recombinant USP1/UAF1, Ub-Rhodamine cleavage fluorescence; Potency, µM (series often up to 57.1 µM), for the others: at the top dose activity change, negative = inhibition, most hits filed as inhibitors; 0.23% of 390,000 active; active = well fitted inhibition curve with a large enough effect; inconclusive = small, poorly fitted or top-dose-only effect; inactive = no such curve, though single readings can be large or run the other way; also: potency is read from the fitted curve at half-maximal effect; % is scaled to controls: 0 for no effect and ±100 for the full control effect; nearly all actives have a fitted effect of over 60% in size
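USP1/UAF1 complex at 1 nM was preincubated with compound for 15 min at room temperature, then Ub-Rho substrate (150nM final) was added. Fluorescence (480/540 nm) was read kinetically, 6 reads every 60 seconds.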
D1 PAM: human D1 dopamine receptor positive modulation | HEK293 TREx D1 cells, calcium flux, dopamine EC20 potentiation | AID 504651 | 0.036% of 360,000 active | P21728 | potentiation, % at 10 µM; in the data active = potentiation above about 30%; also: 0% is about no effect
D1 agonist: activates the human D1 dopamine receptor; 1% of 360,000 active; HEK293 T-REx D1 cells, calcium flux, agonist mode; AID 504660; P21728; activation, % at 2 µM; also: 0% is about no effect
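Agonism was scored from calcium flux recorded over 180 s (1 read/s) after pintool compound addition, following a 10-cycle baseline. Cells were inducible force-coupled HEK293 TREx D1, plated overnight at 30 C and loaded with no-wash calcium dye.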
D1 antagonist: blocks dopamine activation of the human D1 receptor; HEK293 TREx D1 cells, calcium flux, dopamine EC80; stronger effect = lower value; AID 504652; 3.2% of 360,000 active; activity change, negative = inhibition, % at 10 µM; in the data active = activity change below about -30%; also: % is scaled to controls: 0 for no effect and ±100 for the full control effect
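Kinetic fluorescence of a calcium dye serves as the read-out. D1-expressing Hek293 Trex cells, induced overnight at 30 C, are exposed to compound for 180 s before an EC80 dopamine addition, then read 180 s further.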
TRHR enhancer: allosteric enhancers of human TRH receptor; P34981; TRHR cells, fluo-8 calcium fluorescence, EC20 TRH enhancement; enhancement, % at 2 µM; 0.66% of 360,000 active; in the data active = enhancement above about 30%; also: 0% is about no effect
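Enhancer read-out: after compound pinning and an initial kinetic agonist-mode read, an EC20 of TRH (10 nM final) was injected and fluo-8 calcium signal (Ex 480/Em 530) followed at 1 s/cycle for 100 cycles in TRHR-expressing cells.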
Starred values were filed as active, the others as inactive; ? = inconclusive; / = not tested or not shown. Rule as the data show it, unless noted: active = activation above about 30%; inactive = the rest.

SMILES	TRHR agonist	USP1-UAF1 inh	D1 PAM	D1 agonist	D1 antagonist	TRHR enhancer
CCCc1nnc(SCc2ccc(OCC)cc2)n1N	0	-17%	4	4	-5	0
O=C(NCc1cccnc1)C1CCN(Cc2cc3ccccc3n2Cc2cccc(Cl)c2)CC1	0	?	-1	3	21	1
CCN(CC)CCOC(=O)c1ccc(NC(=O)Cn2ncc3c([nH]c4ccc(C)cc43)c2=O)cc1	0	-19%	1	1	-12	6
CCCOc1ccccc1C(=O)Nc1ccc(S(=O)(=O)N2CCN(C)CC2)cc1	0	-19%	-12	4	-49*	-2
COc1cccc(CNC(=O)CN(c2ccc(C)cc2)S(=O)(=O)N(C)C)c1OC	0	-20%	-2	-1	-23	-11
O=[S+]([O-])(c1ccc2c(c1)OCCO2)N1CCN([S+](=O)([O-])c2c(F)cc(F)cc2Br)CC1	-2	/	0	1	-11	-1
COc1cccc(-n2nnc3c(=O)n(C/C=C/c4ccccc4)cnc32)c1	1	-22%	-10	0	-41*	10
COc1ccc(CC(=O)Nc2c(C(=O)N3CCN(c4ccccc4F)CC3)oc3ccccc23)cc1OC	-1	-1%	3	0	-4	6
Cc1ccc(-c2ccc(C3C(C#N)=C(N)Oc4n[nH]c(C)c43)o2)cc1 (configuration not stated)	0	-22%	-12	14	-48*	2
CC(=O)Nc1ccc(S(=O)(=O)Oc2ccc3c(c2)C(C)=CC(C)(C)N3)cc1	1	/	-5	20	-42*	-6
Cc1ccc(C)c(NC(=O)C(=O)NCCc2csc(-c3cccc(F)c3)n2)c1	0	-5%	5	1	3	0
CC(=O)Nc1ccc(S(=O)(=O)Oc2ccc(N3C(=O)C4CCCCC4C3=O)cc2)cc1 (configuration not stated)	-3	-19%	-9	38*	-52*	22
O=C(NCCN1CCN(c2cccc(Cl)c2)CC1)c1ccc(CSc2nc3ccncc3[nH]2)cc1	1	-17%	-14	2	-48*	1
CCOc1ccc(NC(=O)Cn2c(=O)n(CCCC(=O)NCCc3ccc(Cl)cc3)c(=O)c3ccccc32)cc1	0	-13%	-1	0	12	2
CCOc1ccc(/C=C/C(=O)NCCc2ccc(OC)c(OC)c2)cc1	-1	3%	3	3	-25	0
CCOc1cccc(C(=O)Nc2ccc(NC(=O)c3cc4ccccc4o3)c(OC)c2)c1	0	2%	-3	7	-39*	4
COc1ccc(CCNC(=O)CN2C(=O)COc3ccc(C)cc32)cc1OC	-1	-13%	5	2	5	12
Cc1cccc(N2CCN(C(=O)c3cnn(-c4ccccc4Cl)c3C3CCN(C(=O)OC(C)(C)C)CC3)CC2C)c1 (configuration not stated)	0	-16%	2	0	0	7
O=C(NNc1ccccc1[N+](=O)[O-])Nc1ccc(Cl)c(Cl)c1	-1	-24%	3	14	-27	9
CC(=O)c1cc2ccc(O)cc2oc1=O	5	-9%	0	38*	5	6
Cc1cccc(NC(=O)c2ccccc2SCc2ccc(F)cc2)n1	0	-21%	0	3	-34*	-2
COc1ccc2cc(C(=O)N3CCN(Cc4ccc5c(c4)OCO5)CC3)[nH]c2c1	0	-25%	-5	33*	10	-2
CCN(CC)CCCNc1cc(C(F)(F)F)c(C#N)c2nc3ccccc3n12	-1	-13%	-2	46*	-1	-22
CCCSc1ncc(Cl)c(C(=O)Nc2scc(-c3ccc(C)cc3)c2C(=O)OCC)n1	0	-23%	0	2	-9	8
O=C(COc1ccc2ccccc2c1)NNC(=O)Cc1ccccc1	-1	-4%	-7	5	-8	4

Bioassay records: PubChem, National Center for Advancing Translational Sciences (NCATS)
